# Laboratory results published in ChEMBL document CHEMBL1157539, “Thousands of chemical starting points for antimalarial lead identification” (Nature, 2010).
# Tests used:
# Type in all cases: functional
# Plasmodium falciparum [1] = assay: GSK_TCMDC: Inhibition of Plasmodium falciparum 3D7 in whole red blood cells, using parasite LDH activity as an index of growth. Test compounds present at 2uM
# Plasmodium falciparum [2] = assay: GSK_TCMDC: Inhibition of Plasmodium falciparum Dd2 in whole red blood cells, using parasite LDH activity as an index of growth. Test compounds present at 2uM
# HepG2 = assay: GSK_TCMDC: Percent inhibition of human HepG2 cell line. Test compounds present at 10uM.
SMILES,Inhibition (Plasmodium falciparum [1]),Inhibition (Plasmodium falciparum [2]),Inhibition (HepG2)
CC1CN(c2ncc(-c3ccc(CNC4Cc5ccccc5C4)cc3)cn2)CC(C)N1.O=CO (stereo not drawn),85%,78%,27%
COc1ccc(C(=O)CCC(=O)N(Cc2ccc(-c3ccc(CNCc4cccnc4)cn3)cc2)C2CCN(Cc3ccccc3)CC2)cc1F.O=C(O)C(F)(F)F,94%,26%,30%
O=C(c1cc2c(s1)-c1cccc(Cl)c1SC2)N1CCN(c2ccncc2)CC1,94%,36%,45%
COc1ccc(NC(=O)/C=C/c2ccccc2Cl)cc1OCCN1CCC(c2nc3ccccc3[nH]2)CC1.Cl,92%,16%,35%
CCCOc1ccc(-c2nonc2NC(=O)c2ccccc2OC)cc1OCCC,98%,82%,23%
COCc1ccc(CN2CCC(C(=O)Nc3ccc(-c4nc5ccccc5[nH]4)cc3)CC2)o1,97%,13%,13%
CC(C(=O)N1CCCC1)N1CCN(C(c2ccccc2)c2ccccc2)CC1 (stereo not drawn),82%,56%,0%
Cn1ccnc1Sc1ncccc1[N+](=O)[O-],96%,2%,0%
CN1CCC(Oc2ccc(CN3CC[C@H](NC(=O)c4ccc(Cl)c(Cl)c4)C3)cc2Cl)C1.O=C(O)C(F)(F)F (stereo partly drawn),100%,78%,68%
C=CCc1ccc(C[C@H](NC(=O)OC(C)(C)C)C(=O)OC)cc1,98%,98%,77%
COc1ccc2c(c1)CCN(CCN1CCC(CNC(=O)c3ccc(-c4ccc(C#N)cc4)cc3)CC1)C2,100%,51%,40%
